Compound activity (PubChem)
SARS PLpro yeast = qHTS of Yeast-based Assay for SARS-CoV PLP; S. cerevisiae expressing SARS-CoV PLpro, growth rescue; Potency, µM (doses to about 32.9 µM), for the others: at the highest dose activity, positive = growth rescue, most hits filed as activators; AID 485353, 2010; hit rate 0.19% among 330,000; calls by dose curve; note: 0% is about no effect; nearly all actives have a fitted effect of over 55% in size
AmpC inh no detg = qHTS Inhibitors of AmpC Beta-Lactamase (assay without detergent) | P00811 | Potency, µM (highest dose often 57.1 µM), without a hit: at the top dose activity change, negative = inhibition, usual class: inhibitors | AmpC nitrocefin hydrolysis, absorbance 480 nm, 0.0001% Triton | hit rate 0.52% among 330,000;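 note: plate controls were no compound for no effect and no enzyme for full effect; nearly all actives have a fitted effect of over 20% in size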
Target sequence (P00811 whole entry, looked up): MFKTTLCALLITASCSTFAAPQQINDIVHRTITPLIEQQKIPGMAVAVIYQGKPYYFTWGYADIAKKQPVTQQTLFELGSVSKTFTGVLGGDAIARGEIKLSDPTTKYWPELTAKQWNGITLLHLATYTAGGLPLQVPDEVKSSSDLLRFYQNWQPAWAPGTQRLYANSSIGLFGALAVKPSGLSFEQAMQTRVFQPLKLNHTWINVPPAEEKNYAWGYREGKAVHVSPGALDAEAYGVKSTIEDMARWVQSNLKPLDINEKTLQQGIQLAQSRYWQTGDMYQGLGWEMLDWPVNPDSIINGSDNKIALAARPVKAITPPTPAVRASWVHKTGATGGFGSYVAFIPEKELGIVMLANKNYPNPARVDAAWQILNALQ
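20 mM phosphate pH 7.0 + 0.01% (detergent screen) or 0.0001% Triton X-100; 5.3 nM AmpC reagent; cpd preinc 15 min RT; nitrocefin (800 uM stock) to start; A480 q20 s × 4 min; Activity was normalised to no-enzyme and no-compound control wells.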
AmpC inh detg = qHTS Inhibitors of AmpC Beta-Lactamase (assay with detergent); AmpC hydrolysis of nitrocefin, absorbance 480 nm, 0.01% Triton; Potency, µM (titrated, usually from 114 µM), for the others: at the top dose activity change, negative = inhibition, actives largely listed as inhibitors; hit rate 0.041% among 370,000; AID 485294, 2010;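 note: 0% = no-compound wells and -100% = no-enzyme wells; nearly all actives have a fitted effect of over 25% in size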
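AmpC (5.3 nM in the dispensed reagent) in 20 mM phosphate pH 7.0 with 0.01% (detergent screen) or 0.0001% Triton X-100 was preincubated with compounds for 15 min at room temperature. Nitrocefin was then added from an 800 uM solution, and hydrolysis was followed at 480 nm.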
Sm TGR block = qHTS Assay for the Inhibitors of Schistosoma Mansoni Peroxiredoxins | Schistosoma mansoni thioredoxin glutathione reductase (TGR), Q962Y6 | purified TGR, DTNB reduction, TNB absorbance 405 nm | Potency, µM (titrated, usually from 114 µM), for the others: top-dose activity change, negative = inhibition, actives largely listed as inhibitors | hit rate 3% among 360,000 | AID 485364, 2010; note: % is set by controls: 0 for no effect and ±100 for the full control effect; nearly all actives have a fitted effect of over 60% in size
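First, TGR (20 nM dispensed) and NADPH were mixed with compound. Second, a 15 min room-temperature incubation followed. Third, further NADPH and then DTNB were added to start the reaction. Finally, TNB absorbance was monitored kinetically.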
Pf growth 96h = Primary qHTS for delayed death inhibitors of the malarial parasite plastid, 96 hour incubation | P. falciparum luciferase reporter growth, 96 h | Potency, µM (titrated, usually from 28.7 µM), for inactives: top-dose activity change, negative = inhibition, usual class: inhibitors | hit rate 6.9% among 320,000 | AID 504834, 2011; note: % is set by controls: 0 for no effect and ±100 for the full control effect
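Parasite growth measured via integrated firefly luciferase reporter in P. falciparum. Infected erythrocytes at 2% hematocrit, 0.05% parasitemia final were treated 96 hours at 37 C under 5% CO2, and luminescence was read.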
Pf growth 48h = Primary qHTS for delayed death inhibitors of the malarial parasite plastid, 48 hour incubation. P. falciparum luciferase growth in erythrocytes, 48 h. Potency, µM (highest dose often 28.7 µM), without a hit: at the highest dose activity change, negative = inhibition, most hits filed as inhibitors. AID 504832, 2011. hit rate 5.9% among 310,000; note: % is set by controls: 0 for no effect and ±100 for the full control effect
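Compounds are pin-transferred into medium, infected erythrocytes (2% hematocrit, 0.1% parasitemia final) are added, and plates sit one parasite generation at 37 C in 5% CO2. Detection reagent is then added and luminescence measured.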
Starred values were filed as active, the others as inactive; ? = inconclusive; / = not tested or not shown. Compounds with a hit are over-represented: about 12% of the library has one in this group of screens. Unless noted, calls come from the whole dose curve; as a rule, active = well fitted curve in the direction sought with a large enough effect; inconclusive = small, poorly fitted or top-dose-only effect, or another doubt; inactive = no such curve, though single readings can be large; an effect the other way counts as inactive or inconclusive. Potency is the fitted concentration of half-maximal effect.

SMILES	SARS PLpro yeast	AmpC inh no detg	AmpC inh detg	Sm TGR block	Pf growth 96h	Pf growth 48h
COc1ccc(-c2cc(-c3nnc(COC(=O)c4ccncc4)o3)c3ccccc3n2)cc1OC	0%	2%	-5%	10%	?	12µM*
COc1cc(/C=N/NC(=O)c2cc(C34CC5CC(CC(C5)C3)C4)[nH]n2)ccc1O	-3%	-30%	-1%	10%	12µM*	?
COc1ccc(Cn2nnnc2C(c2cc3ccc(OC)cc3[nH]c2=O)N2CCC(C)CC2)cc1 (stereo not given)	-2%	0%	0%	28µM*	9.3µM*	/
CCOc1ccc(NC(=O)CC2SC(=O)N(c3ccccc3)C2=O)cc1 (stereo not given)	-1%	-16%	3%	?	?	39%
O=C(c1ccc(-c2ccccc2)cc1)N1CCCC1	1%	14%	-12%	-8%	59%	64%
CCc1oc2ccccc2c1C(=O)CCN1CCCCC1	-2%	-15%	?	7.9µM*	65%	15%
COc1ccc(N2CCN(C(=O)CSc3nnc(-c4ccc5[nH]c(C)c(C)c5c4)o3)CC2)cc1	11%	-1%	-5%	1%	3.3µM*	?
C=CCn1c(SCC(=O)N2CC(=O)Nc3ccccc32)nc2scc(-c3ccccc3)c2c1=O	-6%	-21%	2%	7%	4.7µM*	8.3µM*
COC(=O)CCC(=O)OC1(C)C(=O)C=C2C=C(C3CC3)N(C3CCCC3)C=C2C1=O (stereo not given)	-4%	19%	3%	-2%	7.4µM*	?
CC(C)(C)C1=C(C#N)C(c2ccc3c(c2)OCO3)C(C#N)=C(N)O1 (stereo not given)	-1%	-36%	-11%	2µM*	?	?
O=C(N/N=C/c1ccc(-c2ccccc2[N+](=O)[O-])o1)c1cncc(Br)c1	-26%	-54%	-5%	-14%	14%	2%
CCOc1cc2c(cc1C(C)(C)C)NC(=O)CS2	-5%	-35%	-2%	50%	/	2%
Cc1cc(C)c(C)c(S(=O)(=O)N2CCN(c3ncnc4ccccc34)CC2)c1C	-8%	89%	7%	-1%	?	12µM*
Cc1ccc(OCc2nc(-c3ccccn3)no2)c(Br)c1	-15%	7%	-3%	4%	2.3µM*	14%
CCCOc1ccc(NC(=O)CC2C(=O)N(c3ccc(OCC)cc3)C(=S)N2C2CC2)cc1 (stereo not given)	-2%	6%	?	?	?	?
Cc1ccccc1Nc1ccc2nonc2c1[N+](=O)[O-]	-3%	-9%	-1%	-22%	6.6µM*	12%
C=CCN1C(=O)C(CC(=O)NCC)SC1=Nc1cc(Cl)ccc1Cl (stereo not given)	3%	66%	1%	8%	1.2µM*	43%
CCOC(=O)c1c(NC(=O)COc2ccccc2OCC)sc2c1CC(C)(C)NC2(C)C	1%	111%	0%	-7%	12µM*	?
COc1ccc(/C=C2\SC(=S)N(CC(=O)OCC(=O)Nc3cc(Cl)cc(Cl)c3)C2=O)cc1	-2%	?	8%	8%	22%	18%
CC(CCc1ccc(O)cc1)N1CCC(Oc2ccc(C(=O)N3CCCC3)cc2)CC1 (stereo not given)	-3%	-15%	-2%	-4%	-15%	-17%
CCOC(=O)NC(C(Cl)(Cl)Cl)S(=O)(=O)c1ccccc1 (stereo not given)	-1%	-10%	5%	25µM*	-3%	-22%
Cc1onc(NC(=O)NC(=O)c2c(Cl)cccc2Cl)c1Br	-1%	-40%	-15%	14%	24%	-5%
